Source: the supplement of paper PMC10849652
About 7,900 targets were measured; listed, in parts, are those with a hit and a random draw of the rest. About 0.6% of all pairs of compound and target were hits.

The targets below were run with O=C(CCCCCCC(=O)Nc1ccccc1)NO [vorinostat] (assay: log2 fold change, soluble protein after heating vs DMSO (PISA); higher = thermal stabilisation; K562 cells, 10 uM, 30 min; active = over 0.2 and 3.5 SD of the protein, either way, in both replicates (recomputed)).
In short: (§1)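 K562 cells at 2×10^6 cells/mL were exposed to 10 μM compound for 30 min, then aliquots were heated for 3 min across 48°C-58°C, pooled, and extracted in PBS containing 0.5% NP-40 at 4°C. The supernatant after 21,000xg for 90 min was taken as soluble protein and measured by TMTpro 16plex LC-MS/MS with channel sums equalised. Thermal stability is reported relative to control samples, with values from duplicates. Fold changes are given on a log2 scale.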

Chain of UniProt P46020 (P46020 whole entry, looked up): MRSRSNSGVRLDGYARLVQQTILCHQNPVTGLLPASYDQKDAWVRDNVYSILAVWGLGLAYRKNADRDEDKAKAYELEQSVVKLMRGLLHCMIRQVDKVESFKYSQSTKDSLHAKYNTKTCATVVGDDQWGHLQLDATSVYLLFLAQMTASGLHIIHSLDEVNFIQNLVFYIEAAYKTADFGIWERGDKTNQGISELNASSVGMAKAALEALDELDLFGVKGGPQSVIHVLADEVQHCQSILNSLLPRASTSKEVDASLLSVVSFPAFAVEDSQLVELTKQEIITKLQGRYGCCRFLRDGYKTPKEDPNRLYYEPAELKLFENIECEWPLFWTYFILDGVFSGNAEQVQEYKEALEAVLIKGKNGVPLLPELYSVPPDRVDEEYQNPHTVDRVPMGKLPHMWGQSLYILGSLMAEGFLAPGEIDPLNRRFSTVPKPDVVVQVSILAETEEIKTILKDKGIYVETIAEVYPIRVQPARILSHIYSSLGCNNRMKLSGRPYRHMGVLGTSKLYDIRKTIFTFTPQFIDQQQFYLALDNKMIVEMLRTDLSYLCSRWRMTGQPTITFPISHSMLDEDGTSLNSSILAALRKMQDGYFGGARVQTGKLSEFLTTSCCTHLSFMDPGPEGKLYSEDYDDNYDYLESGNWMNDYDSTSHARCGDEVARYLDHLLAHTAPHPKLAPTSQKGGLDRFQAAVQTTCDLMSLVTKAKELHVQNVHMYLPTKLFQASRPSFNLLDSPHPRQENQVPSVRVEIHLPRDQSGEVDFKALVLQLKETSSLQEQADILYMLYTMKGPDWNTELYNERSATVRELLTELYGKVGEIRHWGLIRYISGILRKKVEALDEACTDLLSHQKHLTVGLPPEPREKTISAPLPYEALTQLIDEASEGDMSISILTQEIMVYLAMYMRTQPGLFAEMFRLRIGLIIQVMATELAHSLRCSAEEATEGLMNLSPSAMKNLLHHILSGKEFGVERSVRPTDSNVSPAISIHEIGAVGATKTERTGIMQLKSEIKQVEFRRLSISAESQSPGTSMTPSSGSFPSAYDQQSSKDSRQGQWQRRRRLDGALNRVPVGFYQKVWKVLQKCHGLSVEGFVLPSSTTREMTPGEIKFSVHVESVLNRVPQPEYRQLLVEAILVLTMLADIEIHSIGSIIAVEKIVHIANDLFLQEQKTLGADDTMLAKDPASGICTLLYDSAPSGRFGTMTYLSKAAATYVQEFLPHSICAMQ
Chain of UniProt Q10713 (Q10713 whole entry, looked up): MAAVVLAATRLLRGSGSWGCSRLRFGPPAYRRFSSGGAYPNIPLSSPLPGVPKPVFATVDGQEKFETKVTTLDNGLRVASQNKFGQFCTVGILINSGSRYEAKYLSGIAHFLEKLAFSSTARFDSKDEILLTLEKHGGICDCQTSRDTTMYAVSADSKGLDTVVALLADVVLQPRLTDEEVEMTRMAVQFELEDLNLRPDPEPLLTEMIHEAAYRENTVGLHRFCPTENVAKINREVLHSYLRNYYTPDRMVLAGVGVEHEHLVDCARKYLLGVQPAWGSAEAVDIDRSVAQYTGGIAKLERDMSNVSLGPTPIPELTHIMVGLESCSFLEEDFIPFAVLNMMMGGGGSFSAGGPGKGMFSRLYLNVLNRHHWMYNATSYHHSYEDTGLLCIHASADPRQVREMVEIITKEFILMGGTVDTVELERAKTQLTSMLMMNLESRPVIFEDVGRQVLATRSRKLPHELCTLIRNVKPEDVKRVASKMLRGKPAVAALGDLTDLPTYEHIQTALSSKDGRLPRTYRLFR
Chain of UniProt Q99541 (Q99541 whole entry, looked up): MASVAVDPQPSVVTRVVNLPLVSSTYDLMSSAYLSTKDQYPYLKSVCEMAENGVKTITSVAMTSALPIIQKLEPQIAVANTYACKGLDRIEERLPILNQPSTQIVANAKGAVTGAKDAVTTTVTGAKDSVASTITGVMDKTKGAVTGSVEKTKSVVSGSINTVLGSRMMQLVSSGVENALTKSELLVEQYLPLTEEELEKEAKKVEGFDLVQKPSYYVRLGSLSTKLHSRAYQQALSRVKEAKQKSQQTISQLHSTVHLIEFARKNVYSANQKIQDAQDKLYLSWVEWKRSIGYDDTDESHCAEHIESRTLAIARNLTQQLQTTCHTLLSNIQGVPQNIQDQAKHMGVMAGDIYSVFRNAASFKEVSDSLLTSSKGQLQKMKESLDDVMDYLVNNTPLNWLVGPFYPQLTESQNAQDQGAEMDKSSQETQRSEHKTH
Chain of UniProt Q86T03 (Q86T03 whole entry, looked up): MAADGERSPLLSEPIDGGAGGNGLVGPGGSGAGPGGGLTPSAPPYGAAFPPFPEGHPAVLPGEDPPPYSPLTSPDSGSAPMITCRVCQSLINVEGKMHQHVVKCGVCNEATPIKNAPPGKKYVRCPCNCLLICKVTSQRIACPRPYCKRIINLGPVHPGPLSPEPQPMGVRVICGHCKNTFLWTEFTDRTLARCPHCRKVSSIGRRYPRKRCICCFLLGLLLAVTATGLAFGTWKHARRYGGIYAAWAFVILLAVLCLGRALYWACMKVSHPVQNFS
Chain of UniProt Q96PU8 (Q96PU8 whole entry, looked up): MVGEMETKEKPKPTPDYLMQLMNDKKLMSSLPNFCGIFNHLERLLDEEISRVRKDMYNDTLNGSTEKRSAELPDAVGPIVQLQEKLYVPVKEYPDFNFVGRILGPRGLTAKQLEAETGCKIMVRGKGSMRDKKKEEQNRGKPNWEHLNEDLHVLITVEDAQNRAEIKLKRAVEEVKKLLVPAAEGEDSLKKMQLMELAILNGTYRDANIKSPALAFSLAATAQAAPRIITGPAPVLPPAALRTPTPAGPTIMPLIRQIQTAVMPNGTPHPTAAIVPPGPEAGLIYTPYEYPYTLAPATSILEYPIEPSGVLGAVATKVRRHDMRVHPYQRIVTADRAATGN
Chain of UniProt Q9UG56 (Q9UG56 whole entry, looked up): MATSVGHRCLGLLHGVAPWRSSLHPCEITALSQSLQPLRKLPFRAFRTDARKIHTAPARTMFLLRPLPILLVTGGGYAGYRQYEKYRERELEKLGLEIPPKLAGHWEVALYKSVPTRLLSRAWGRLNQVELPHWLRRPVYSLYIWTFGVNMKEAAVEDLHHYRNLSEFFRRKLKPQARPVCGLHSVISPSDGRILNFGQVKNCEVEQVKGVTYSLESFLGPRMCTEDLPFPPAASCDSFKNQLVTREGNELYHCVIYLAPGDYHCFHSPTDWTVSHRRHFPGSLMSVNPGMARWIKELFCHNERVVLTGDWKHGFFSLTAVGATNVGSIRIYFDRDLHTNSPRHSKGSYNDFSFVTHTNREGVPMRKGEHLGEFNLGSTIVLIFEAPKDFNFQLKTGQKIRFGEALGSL
Chain of UniProt P43686 (P43686 whole entry, looked up): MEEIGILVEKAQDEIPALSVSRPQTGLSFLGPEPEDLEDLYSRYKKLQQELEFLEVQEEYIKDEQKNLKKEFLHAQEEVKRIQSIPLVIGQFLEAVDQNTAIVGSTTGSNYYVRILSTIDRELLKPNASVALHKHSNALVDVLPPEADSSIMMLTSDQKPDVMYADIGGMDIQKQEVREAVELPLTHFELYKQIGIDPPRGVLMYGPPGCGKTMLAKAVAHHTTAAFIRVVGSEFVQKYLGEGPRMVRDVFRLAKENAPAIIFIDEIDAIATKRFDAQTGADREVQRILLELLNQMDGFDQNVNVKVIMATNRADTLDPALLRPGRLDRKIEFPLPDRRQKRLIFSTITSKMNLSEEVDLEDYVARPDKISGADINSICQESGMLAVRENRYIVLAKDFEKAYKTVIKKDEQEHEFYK
Chain of UniProt P62191 (P62191 whole entry, looked up): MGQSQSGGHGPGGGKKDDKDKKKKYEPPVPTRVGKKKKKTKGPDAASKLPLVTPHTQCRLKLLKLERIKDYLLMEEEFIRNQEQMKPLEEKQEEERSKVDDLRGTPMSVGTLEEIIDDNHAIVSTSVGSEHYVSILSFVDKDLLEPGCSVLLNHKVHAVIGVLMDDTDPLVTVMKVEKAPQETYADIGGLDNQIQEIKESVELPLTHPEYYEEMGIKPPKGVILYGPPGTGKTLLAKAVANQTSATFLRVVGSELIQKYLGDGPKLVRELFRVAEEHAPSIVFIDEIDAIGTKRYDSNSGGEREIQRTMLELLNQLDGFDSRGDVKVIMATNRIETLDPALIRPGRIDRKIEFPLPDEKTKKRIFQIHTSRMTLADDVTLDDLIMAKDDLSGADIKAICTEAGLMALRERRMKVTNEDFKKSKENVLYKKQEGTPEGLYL
Chain of UniProt Q8WUK0 (Q8WUK0 whole entry, looked up): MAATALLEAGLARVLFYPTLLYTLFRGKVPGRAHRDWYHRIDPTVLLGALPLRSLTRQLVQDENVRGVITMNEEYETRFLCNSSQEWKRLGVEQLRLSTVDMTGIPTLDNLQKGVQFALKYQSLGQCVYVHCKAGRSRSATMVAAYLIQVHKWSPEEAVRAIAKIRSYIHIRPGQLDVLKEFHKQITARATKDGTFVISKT

log2 fold change, inactive:
POLR3D (UniProt P05423) 0.158
PRKCA (UniProt P17252) 0.117
PRKD2 isoform 3 (UniProt Q9BZL6) 0.186
PHKA2 (UniProt P46019) 0.04
PGGHG (UniProt Q32M88) 0.019
PTPMT1 (UniProt Q8WUK0) 0.049
PEX11B (UniProt O96011) 0.049
PCYT1B (UniProt Q9Y5K3) -0.038
PEF1 (UniProt Q9UBV8) 0.01
PHKA1 (UniProt P46020) 0.013
PISD (UniProt Q9UG56) 0.069
PDE6D (UniProt O43924) -0.007
PSMD7 (UniProt P51665) -0.002
PNN (UniProt Q9H307) 0.045
PBX2 (UniProt P40425) 0.196
PPP2R5C isoform 4 (UniProt Q13362) -0.033
PIP4P1 isoform 2 (UniProt Q86T03) -0.019
QKI (UniProt Q96PU8) 0.06
PMVK (UniProt Q15126) -0.134
PI4K2B (UniProt Q8TCG2) -0.021
PDE12 (UniProt Q6L8Q7) -0.003
POGZ (UniProt Q7Z3K3) -0.186
PLIN2 (UniProt Q99541) 0.203
PRKD3 (UniProt O94806) 0.096
PSMC4 (UniProt P43686) -0.023
PSMC1 (UniProt P62191) -0.013
PMPCA (UniProt Q10713) -0.016
PRIM1 (UniProt P49642) 0.065
PRKACB isoform 2 (UniProt P22694) 0.04
PTK2B (UniProt Q14289) 0.011

What follows are targets tested with O=C(CCCCCCNC(=O)c1cnc(N(c2ccccc2)c2ccccc2Cl)nc1)NO [citarinostat] in the same assay as above.
In short: as §1

log2 fold change, inactive:
PRKCA (UniProt P17252) 0.028
POLR2C (UniProt P19387) 0.017
PHKA2 (UniProt P46019) -0.046
POLR2M (UniProt Q6EEV4) 0.029
PGGHG (UniProt Q32M88) -0.009
PTPMT1 (UniProt Q8WUK0) 0.014
PEX11B (UniProt O96011) 0.114
PDIK1L (UniProt Q8N165) 0.016
PCYT1B (UniProt Q9Y5K3) 0.084
PTP4A2 (UniProt Q12974) 0.016
PEF1 (UniProt Q9UBV8) 0.045
PHKA1 (UniProt P46020) 0.128
PISD (UniProt Q9UG56) 0.035
PNPLA4 (UniProt P41247) 0.602
PSMD7 (UniProt P51665) -0.048
PNN (UniProt Q9H307) -0.077
PPP2R5C isoform 4 (UniProt Q13362) 0.055
PIP4P1 isoform 2 (UniProt Q86T03) 0.01
QKI (UniProt Q96PU8) 0.026
PI4K2B (UniProt Q8TCG2) 0.075
PDE12 (UniProt Q6L8Q7) 0.044
POGZ (UniProt Q7Z3K3) -0.206
PLIN2 (UniProt Q99541) 0.027
PSMC4 (UniProt P43686) -0.015
QRICH1 (UniProt Q2TAL8) 0.11
PSMC1 (UniProt P62191) -0.032
PMPCA (UniProt Q10713) 0.017
PRIM1 (UniProt P49642) 0.063
PRKACB isoform 2 (UniProt P22694) 0.015

The targets below were run with O=C(O)c1ccc2c(c1)nc(Nc1cccc(Cl)c1)c1ccncc12 [silmitasertib] in the same assay as above.
In short: as §1

log2 fold change, inactive:
POLR3D (UniProt P05423) 0.078
PRKCA (UniProt P17252) -0.045
POLR2C (UniProt P19387) 0.118
PRKD2 isoform 3 (UniProt Q9BZL6) 0.047
PHKA2 (UniProt P46019) 0.001
POLR2M (UniProt Q6EEV4) 0.03
PGGHG (UniProt Q32M88) 0.073
PTPMT1 (UniProt Q8WUK0) 0.032
PEX11B (UniProt O96011) -0.031
PDIK1L (UniProt Q8N165) 0.035
PCYT1B (UniProt Q9Y5K3) 0.077
PTP4A2 (UniProt Q12974) 0.052
PEF1 (UniProt Q9UBV8) 0.028
PHKA1 (UniProt P46020) 0.004
PISD (UniProt Q9UG56) -0.019
PDE6D (UniProt O43924) 0.077
PNPLA4 (UniProt P41247) 0.012
PSMD7 (UniProt P51665) 0.016
PNN (UniProt Q9H307) -0.124
PBX2 (UniProt P40425) 0.003
PPP2R5C isoform 4 (UniProt Q13362) -0.015
PIP4P1 isoform 2 (UniProt Q86T03) 0.054
QKI (UniProt Q96PU8) -0.012
PMVK (UniProt Q15126) 0.065
PI4K2B (UniProt Q8TCG2) 0.051
PDE12 (UniProt Q6L8Q7) -0.014
PLIN2 (UniProt Q99541) 0.035
PRKD3 (UniProt O94806) 0.021
PSMC4 (UniProt P43686) -0.015
QRICH1 (UniProt Q2TAL8) 0.047
PSMC1 (UniProt P62191) 0.001
PMPCA (UniProt Q10713) -0.061
PRIM1 (UniProt P49642) 0.089
PRKACB isoform 2 (UniProt P22694) -0.002
PTK2B (UniProt Q14289) 0.054
